These molecules were tested on Odoribacter splanchnicus (assay: growth AUC relative to DMSO control (median of replicates) (fraction); higher = more growth (less inhibition), active = hit call of the paper). Details: 20 µM; 24 h;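 active = AUC reduced over 20% with Padj below 0.05 in at least 2 of 3 replicates; inactive = otherwise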.
Summary of the method: (§1)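 Gut bacterial monocultures were grown anaerobically at 37 °C in mGAM from a starting OD600 of 0.05 with 20 µM compound (1% DMSO), in round-bottom 96-well plates under pierced gas-permeable seals, and OD600 was read hourly for 24 h. With the minimum OD set to 0, area under the growth curve was normalised to the plate median of solvent-only wells, or to row and column medians on the industrial chemical plate. Each value is the median of three biological replicates grown on separate days.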

Row | Compound | growth AUC
1 | CN(C)C(=O)Nc1ccc(Cl)c(Cl)c1 | 0.888 (inactive)
2 | CCOC(=O)C1CC(=O)C(=C(O)C2CC2)C(=O)C1 (stereo not drawn) | 0.976 (inactive)
3 | COC(=O)C(C)Oc1ccc(Cl)cc1C (stereo not drawn) | 1.02 (inactive)
4 | FC(F)(F)C(=NOCC1OCCO1)c1ccc(Cl)cc1 | 1.04 (inactive)
5 | NC(=S)Nc1cccc2ccccc12 | 0.983 (inactive)
6 | CC(C)c1cc(Oc2ccccc2)cc(C(C)C)c1NC(=S)NC(C)(C)C | 0.989 (inactive)
7 | O=[N+](Nc1ccccc1)c1ccccc1 | 0.973 (inactive)
8 | Cc1[nH]n(C)c(=O)c1C(=O)c1ccc(C(F)(F)F)cc1S(C)(=O)=O | 1.02 (inactive)
9 | O=C=NC1CCC(CC2CCC(N=C=O)CC2)CC1 (stereo not drawn) | 1.06 (inactive)
10 | CCc1cccc(C)c1N(COC(C)C)C(=O)CCl | 1.1 (inactive)
11 | O=C(Nc1ccc(Cl)cc1C(O)c1ccccc1)c1ccncc1 (stereo not drawn) | 0.971 (inactive)
12 | CNC(=O)Nc1nc2ccccc2s1 | 1.05 (inactive)
13 | CC(C)CNC(=O)N1CCNC1=O | 1.06 (inactive)
14 | C/C=C/C(=O)Oc1c(C(C)CCCCCC)cc([N+](=O)[O-])cc1[N+](=O)[O-] (mixture of isomers) | 0.679 (inactive)
15 | CCOC(=O)NCCOc1ccc(Oc2ccccc2)cc1 | 0.931 (inactive)
16 | NC(=O)Cc1cccc2ccccc12 | 0.992 (inactive)
17 | NS(=O)(=O)[O-].[NH4+] | 0.988 (inactive)
18 | COC(=O)c1ccc(C(=O)OC)cc1 | 0.989 (inactive)
19 | Nc1cc(Cl)nc(C(=O)O)c1Cl | 1.05 (inactive)
20 | CCc1cccc(C)c1N(C(=O)C(=O)O)[C@@H](C)C(=O)O | 0.95 (inactive)

Row | Compound | growth AUC
21 | O=S(=O)(Oc1ccc(Cl)cc1)c1ccccc1 | 0.987 (inactive)
22 | Oc1ccc2nc(-c3cscn3)[nH]c2c1 | 1.01 (inactive)
23 | COC(=O)c1csc(C)c1S(=O)(=O)NC(=O)n1nc(OC)n(C)c1=O | 0.982 (inactive)
24 | CCCCOCN(C(=O)CS(=O)(=O)[O-])c1c(CC)cccc1CC.[Na+] | 0.938 (inactive)
25 | O.O.O=[N+]([O-])c1ccc([O-])cc1.[Na+] | 0.85 (inactive)
26 | COCC(=O)N(c1c(C)cccc1C(=O)O)C(C)C(=O)O (stereo not drawn) | 1.1 (inactive)
27 | O=C(O)COc1ccc(Cl)cc1CO | 0.96 (inactive)
28 | CCOc1ccc2c(c1)C(C)=CC(C)(C)N2 | 1.07 (inactive)
29 | CC(C)CCCCCOC(=O)C(C)Oc1ccc(Cl)cc1Cl (stereo not drawn) | 0.814 (inactive)
30 | [S] | 1.03 (inactive)
31 | CCCC(C)(C)C(=O)Nc1ccc(Cl)cc1 | 0.958 (inactive)
32 | CSc1nnc(C(C)(C)C)c(=O)n1/N=C/C(C)C | 0.96 (inactive)
33 | O=C(O)CCCc1c[nH]c2ccccc12 | 0.989 (inactive)
34 | C=C1C[C@]23C[C@@]1(O)CC[C@H]2[C@@]12C=C[C@H](O)[C@@](C)(C(=O)O1)[C@H]2[C@@H]3C(=O)O | 0.779 (inactive)
35 | Nc1ccc(S(=O)(=O)Nc2nccs2)cc1 | 0.987 (inactive)
36 | CCCCCCCCCC[N+](C)(C)Cc1ccccc1.[Cl-] | 0.926 (inactive)
37 | CN1CCC[C@H]1c1cccnc1 | 0.989 (inactive)
38 | O=C1NCCN1 | 1.04 (inactive)
39 | O=C(O)COc1cccc(Cl)c1Cl | 0.92 (inactive)

Each molecule was assayed on Parabacteroides distasonis in the same assay as above. Details: 20 µM; 24 h.
Summary of the method: as §1

Row | Compound | growth AUC
40 | CN(C)C(=O)Nc1ccc(Cl)c(Cl)c1 | 1.09 (inactive)
41 | CCOC(=O)C1CC(=O)C(=C(O)C2CC2)C(=O)C1 (stereo not drawn) | 0.984 (inactive)
42 | COC(=O)C(C)Oc1ccc(Cl)cc1C (stereo not drawn) | 1.02 (inactive)
43 | FC(F)(F)C(=NOCC1OCCO1)c1ccc(Cl)cc1 | 1 (inactive)
44 | NC(=S)Nc1cccc2ccccc12 | 1.05 (inactive)
45 | CC(C)c1cc(Oc2ccccc2)cc(C(C)C)c1NC(=S)NC(C)(C)C | 1.05 (inactive)
46 | O=[N+](Nc1ccccc1)c1ccccc1 | 0.976 (inactive)
47 | Cc1[nH]n(C)c(=O)c1C(=O)c1ccc(C(F)(F)F)cc1S(C)(=O)=O | 1.04 (inactive)
48 | O=C=NC1CCC(CC2CCC(N=C=O)CC2)CC1 (stereo not drawn) | 1 (inactive)
49 | CCc1cccc(C)c1N(COC(C)C)C(=O)CCl | 1.04 (inactive)
50 | O=C(Nc1ccc(Cl)cc1C(O)c1ccccc1)c1ccncc1 (stereo not drawn) | 0.983 (inactive)
51 | CNC(=O)Nc1nc2ccccc2s1 | 0.984 (inactive)
52 | CC(C)CNC(=O)N1CCNC1=O | 0.956 (inactive)
53 | C/C=C/C(=O)Oc1c(C(C)CCCCCC)cc([N+](=O)[O-])cc1[N+](=O)[O-] (mixture of isomers) | 0.288 (active)
54 | CCOC(=O)NCCOc1ccc(Oc2ccccc2)cc1 | 0.932 (inactive)
55 | NC(=O)Cc1cccc2ccccc12 | 1.01 (inactive)
56 | NS(=O)(=O)[O-].[NH4+] | 1.02 (inactive)
57 | COC(=O)c1ccc(C(=O)OC)cc1 | 0.993 (inactive)
58 | Nc1cc(Cl)nc(C(=O)O)c1Cl | 1.03 (inactive)
59 | CCc1cccc(C)c1N(C(=O)C(=O)O)[C@@H](C)C(=O)O | 0.809 (inactive)

Row | Compound | growth AUC
60 | O=S(=O)(Oc1ccc(Cl)cc1)c1ccccc1 | 0.974 (inactive)
61 | Oc1ccc2nc(-c3cscn3)[nH]c2c1 | 1.02 (inactive)
62 | COC(=O)c1csc(C)c1S(=O)(=O)NC(=O)n1nc(OC)n(C)c1=O | 0.801 (inactive)
63 | CCCCOCN(C(=O)CS(=O)(=O)[O-])c1c(CC)cccc1CC.[Na+] | 1 (inactive)
64 | O.O.O=[N+]([O-])c1ccc([O-])cc1.[Na+] | 0.971 (inactive)
65 | COCC(=O)N(c1c(C)cccc1C(=O)O)C(C)C(=O)O (stereo not drawn) | 1.01 (inactive)
66 | O=C(O)COc1ccc(Cl)cc1CO | 0.91 (inactive)
67 | CCOc1ccc2c(c1)C(C)=CC(C)(C)N2 | 0.97 (inactive)
68 | CC(C)CCCCCOC(=O)C(C)Oc1ccc(Cl)cc1Cl (stereo not drawn) | 0.925 (inactive)
69 | [S] | 0.986 (inactive)
70 | CCCC(C)(C)C(=O)Nc1ccc(Cl)cc1 | 0.928 (inactive)
71 | CSc1nnc(C(C)(C)C)c(=O)n1/N=C/C(C)C | 1.03 (inactive)
72 | O=C(O)CCCc1c[nH]c2ccccc12 | 0.922 (inactive)
73 | C=C1C[C@]23C[C@@]1(O)CC[C@H]2[C@@]12C=C[C@H](O)[C@@](C)(C(=O)O1)[C@H]2[C@@H]3C(=O)O | 0.778 (inactive)
74 | Nc1ccc(S(=O)(=O)Nc2nccs2)cc1 | 1 (inactive)
75 | CCCCCCCCCC[N+](C)(C)Cc1ccccc1.[Cl-] | 0.847 (inactive)
76 | CN1CCC[C@H]1c1cccnc1 | 1.02 (inactive)
77 | O=C1NCCN1 | 1.02 (inactive)
78 | O=C(O)COc1cccc(Cl)c1Cl | 0.994 (inactive)
